Experimental data published in PubChem BioAssay (NCI).
Compounds without any hit were thinned out: in the full panel of roughly 79,000, 15% have a hit. Activity calls are given as the source filed them. No stated cut-off is given here; in the data, active means growth inhibition above about 70%; inactive means the rest.

What was measured:
[1] = NCI Yeast Anticancer Drug Screen. Data for the rad50 strain (AID 155);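 further: 0% = growth of vehicle-only cultures of the same strain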; settings: S. cerevisiae rad50 strain growth inhibition; at 50.0 µM; hits give high values
Summary of the method: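 Cells are treated with compound, grown, and their growth is then scored against vehicle-only cultures of the same repair-deficient yeast strain.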

[2] = NCI Yeast Anticancer Drug Screen. Data for the mec2-1 strain (AID 157); settings: S. cerevisiae mec2-1 strain, at 50.0 µM, hits give high values
Summary of the method: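 Mutant yeast (mec2-1) grown with compound; growth inhibition relative to vehicle control reported.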

[3] = NCI Yeast Anticancer Drug Screen. Data for the sgs1 mgt1 strain (AID 161);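 further: 0% = growth of cultures given vehicle only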; settings: S. cerevisiae sgs1 mgt1 strain, at 50.0 µM, hits give high values
Summary of the method: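 Compounds are added to genetically altered yeast, and growth is compared with cultures given vehicle alone to give percent inhibition.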

[4] = NCI Yeast Anticancer Drug Screen. Data for the cln2 rad14 strain (AID 165);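 further: 0% = growth equal to vehicle treated cultures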; settings: S. cerevisiae cln2 rad14 strain, at 50.0 µM, hits give high values
Summary of the method: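 Readout is yeast growth inhibition versus vehicle-treated controls, using a strain with cln2 and rad14 alterations exposed to compound.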

[5] = NCI Yeast Anticancer Drug Screen. Data for the bub3 strain (AID 167); settings: S. cerevisiae bub3 mutant strain, at 50.0 µM, hits give high values
Summary of the method: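 Part of a panel of yeast mutants defective in DNA damage repair or cell cycle regulation. Each strain is grown with compound, and inhibition is calculated relative to solvent-treated cultures.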

[6] = NCI Yeast Anticancer Drug Screen. Data for the mlh1 rad18 strain (AID 175); settings: S. cerevisiae mlh1 rad18 strain growth inhibition; at 50.0 µM; hits give high values
Summary of the method: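 Genetically defined yeast (DNA repair-deficient) exposed to compounds; growth inhibition determined relative to vehicle.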

Measured: growth inhibition

O=C1c2ccccc2-c2c1c1ccccc1c(=O)n2Cc1ccccc1
inactive: [1] 6.1% | [2] -14.2% | [3] 2.85% | [4] 8.05% | [5] -16.9% | [6] -63.8%

N#CCC(CC#N)C(c1cccc2ccccc12)c1cccc2ccccc12
inactive: [1] 9.85% | [2] -2.45% | [3] -3.85% | [4] 3.25% | [5] 18.7% | [6] -1.7%

O=[N+]([O-])c1ccc(-c2noc(-c3ccccc3)c2C2=NCCN2)cc1
inactive: [1] -9.85% | [2] -6% | [3] 5.25% | [4] 4.75% | [5] 7.8% | [6] 7.6%

O=C1CC(c2ccccc2)C(c2ccccc2)C1C(=O)OC1CCCCC1 (centres undefined)
inactive: [1] 0.5% | [2] 2.85% | [3] 0.65% | [4] -62.5% | [5] 0.55% | [6] -15.4%

CCOC(=O)C(=Cc1ccc(Oc2ccccc2)cc1)C(=O)OCC
inactive: [1] 39.4% | [2] -6% | [3] 22.1% | [4] 24.8% | [5] 6.1% | [6] 7%

COc1cc(C2=N/C(=C\C=C\c3ccccc3)C(=O)O2)cc(OC)c1OC
inactive: [1] 16.8% | [2] 16% | [3] 21.9% | [4] 18.9% | [5] 18.8% | [6] 16.9%

Clc1ccc(-c2cc3ccccc3[nH]2)cc1
inactive: [1] 23.9% | [2] -3.3% | [3] -1.25% | [4] -32.4% | [5] 2.4% | [6] -5.05%

CC1(N)CC2CCC1C2 (centres undefined)
inactive: [1] -3.5% | [2] -1.25% | [3] 5% | [4] -14.2% | [5] -21.4% | [6] 2.75%

CC(=O)/C(C)=N/Nc1ccccc1
inactive: [1] 7.35% | [2] 8.6% | [3] -2.6% | [4] -11% | [5] -5.7% | [6] 11%

CCCCCCCCC1C(CCCCCCCC(=O)OC)C2(Cl)C(Cl)=C(Cl)C1(Cl)C2(Cl)Cl (centres undefined)
inactive: [1] 25.6% | [2] -11.5% | [3] -1.05% | [4] 3.05% | [5] -1.2% | [6] 14.3%

COc1ccc(C2OC(C)C(C)O2)cc1 (centres undefined)
inactive: [1] -9.3% | [2] 10.4% | [3] -1.5% | [4] -42.6% | [5] -8.35% | [6] -8%

CC(=O)OCC(OC(C)=O)C(OC(C)=O)C(OC(C)=O)C(OC(C)=O)c1cnn(-c2ccccc2)n1 (centres undefined)
inactive: [1] 15.9% | [2] -1.85% | [3] 11.6% | [4] 32.1% | [5] 6.05% | [6] -10.6%

Cn1c(=O)cc2n(C)c3ccccc3n2c1=O
inactive: [1] 33.1% | [2] 18.6% | [3] 1.2% | [4] -5.9% | [5] 6.2% | [6] 5.8%

Cc1ccc(OC(=O)c2ccc([N+](=O)[O-])cc2)cc1C(C)C
inactive: [1] -15.6% | [2] -9.25% | [3] -11.7% | [4] -6.45% | [5] -10.1% | [6] -22%

O=C1NC(Cc2ccc(O)cc2)C(=O)N2CCCC12 (centres undefined)
inactive: [1] 1.25% | [2] -3% | [3] -34.6% | [4] 0.4% | [5] -18.2% | [6] -14.2%

CC(=O)Nc1ccc(C(=O)NN2C(=O)C(Cl)C2c2ccc([N+](=O)[O-])cc2)cc1 (centres undefined)
inactive: [1] -0.05% | [2] 19.6% | [3] -2.05% | [4] 1.45% | [5] -24.4% | [6] 8.3%

C=CCOC(=O)NC(CCC(N)=O)C(=O)O (centres undefined)
inactive: [1] 19.7% | [2] 1.1% | [3] 14.7% | [4] 9.5% | [5] -1% | [6] 16.3%

CN(C=O)c1ccc2c(c1)C(=O)c1ccccc1-2
inactive: [1] 11.7% | [2] 2.1% | [3] 0.1% | [4] 4.2% | [5] -0.3% | [6] 9.55%

COC(=O)c1cccc(C)c1C(=O)c1ccc(C)cc1C
inactive: [1] 9.65% | [2] 26.6% | [3] 53.1% | [4] -22.5% | [5] 57.8% | [6] 57.2%

Nc1ncc2c(n1)CSCC2=O
inactive: [1] -9.4% | [2] 27.7% | [3] 14.1% | [4] -2.7% | [5] 16.9% | [6] 12%

CCCCCCCCNc1ncnc2[nH]ncc12
inactive: [1] 7.15% | [2] 11.3% | [3] 22.1% | [4] 6.5% | [5] 47.2% | [6] 13.9%

O=C(O)/C=C/c1ccc(OCc2ccccc2)c(OCc2ccccc2)c1
inactive: [1] 0.7% | [2] -11.7% | [3] 7.15% | [4] -10.9% | [5] -8.85% | [6] -6.9%

N#CCC(=O)N1CCCCC1
inactive: [1] -8.3% | [2] -12.1% | [3] 9.9% | [4] -3.15% | [5] 3.1% | [6] -19.8%

Cc1oc2nc(N(C)C)nc(NN)c2c1C
inactive: [1] 10.1% | [2] 5.55% | [3] -4.55% | [4] -0.75% | [5] 10.2% | [6] -13.8%

O=c1nc2n(cc1/C=C\Br)C1CC(O)C(CO2)O1 (centres undefined)
inactive: [1] -51% | [2] -24.6% | [3] -24.1% | [4] 13.3% | [5] -1.5% | [6] -23.6%

CC(=O)Oc1ccc(OC(C)=O)c2cc3c(cc12)C(=O)C(C)=C(C)C3=O
inactive: [1] 0.4% | [2] 2.35% | [3] 1.1% | [4] -7.05% | [5] 3.35% | [6] 4.85%

Cc1cccc(SC(=O)Nc2cc([N+](=O)[O-])ccc2Cl)c1
inactive: [1] 6.9% | [2] 4.4% | [3] 11.6% | [4] 10.6% | [5] 17.6% | [6] 20.5%

O=C1C(c2ccccc2)C(c2ccccc2)C(c2ccccc2)C1c1ccccc1 (centres undefined)
inactive: [1] 52% | [2] 1.05% | [3] 15.9% | [4] 5.65% | [5] -4.3% | [6] 5.65%

CN(CCO)c1nc2c(c(=O)[nH]1)CCC2
inactive: [1] -3.55% | [2] -21.8% | [3] -43% | [4] -5.25% | [5] -19.4% | [6] -21.8%

Cc1ccccc1NC(=O)Nc1ccc(Nc2ccccc2)cc1
inactive: [1] -6.5% | [2] 32.2% | [3] 9.95% | [4] -11.6% | [5] 5.95% | [6] 25.5%

CCCCNc1nc2nc[nH]c2c(=O)[nH]1
inactive: [1] -5.45% | [2] -6.3% | [3] -13.2% | [4] -2.25% | [5] -29.1% | [6] -48%

O=[N+]([O-])c1nccn1CCCN=c1c2ccccc2n(O)c2ccccc12
inactive: [1] 8.9% | [2] -16.4% | [3] -5.85% | [4] -5.8% | [5] -12.7% | [6] -33.4%

Cc1nn(C23CC4CC(CC(C4)C2)C3)c(C(Cl)Cl)c1Cl
inactive: [1] -4.4% | [2] -7.95% | [3] 2.7% | [4] -8.75% | [5] 2.05% | [6] 4.7%

CC(NC(=O)NCCCl)C1CC1 (centres undefined)
inactive: [1] -2.1% | [2] 0% | [3] -4.75% | [4] -11.8% | [5] -14.4% | [6] -0.8%

CCC1(CC)NC(=S)NC1=S
inactive: [1] 24.5% | [2] 7.4% | [3] 26.4% | [4] 10% | [5] 16.4% | [6] 20%

Nc1c2ccccc2nc2c(C(=O)Nc3ccc(S(N)(=O)=O)cc3)cccc12
inactive: [1] 16.4% | [2] -8.9% | [3] -1.45% | [4] 19% | [5] -2.45% | [6] 1.05%

CCCCCCCCCCCCCCCCn1/c(=N\N=O)sc2ccccc21
inactive: [1] -9.65% | [2] -17.9% | [3] -8.4% | [4] 11.6% | [5] -0.4% | [6] -0.25%

O=C(O)CCc1nc2c(n1Cc1ccccc1)C(=O)c1ccccc1C2=O
inactive: [1] 28.4% | [2] 21.3% | [3] 43.3% | [4] 44.7% | [5] 41.1% | [6] 13%

NC(=O)Nc1nc(-c2ccccc2)no1
inactive: [1] -16.7% | [2] 7.15% | [3] -17% | [4] -50.6% | [5] -6.75% | [6] -16.1%
